Experimental data as given in PubChem BioAssay.
Calls of active or inactive are those of the source. The rule behind the calls is not given here.

Each molecule was assayed on Aerobactin synthetase IucA (Klebsiella pneumoniae hvKP1) (assay: IucA enzyme inhibition, primary screen, biochemical, Spectrum library (AID 1346200;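 note: 100% = wells without compound and 0% = wells lacking enzyme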)). Conditions: malachite green pyrophosphate, A620, at 8 µM, hits give low values.
In the case of `COc1cc(O)c(C(=O)c2ccccc2)cc1O`, the activity remaining is reported as 107% (inactive). For `COc1cccc2c1C(=O)c1c(O)c3c(c(O)c1C2=O)C[C@@](O)(C(C)=O)C[C@@H]3O[C@H]1C[C@H](N)[C@H](O)[C@H](C)O1`, the activity remaining was 75.3% (inactive). With `C[C@]12CCC3c4ccc(OS(=O)(=O)O)cc4CCC3C1CCC2=O` (some centres undefined) the activity remaining was 122% (inactive). With `CN[C@@H]1[C@H](O)[C@H](NC)[C@H]2O[C@@]3(O)C(=O)C[C@@H](C)O[C@H]3O[C@@H]2[C@H]1O` the activity remaining was 108% (inactive).
